The results in this text go back to PubChem BioAssay (NCI).

Common to all, as to assay: NCI-60 one-dose screen, 48 h (100 = growth as untreated, 0 = no growth, -100 = all killed)
What all share (conditions): 10 µM unless noted

The test system of assay [1] is HCT-15 colon.
The subject of assay [2] is HT29 colon.
The test system of assay [3] is SNB-75 CNS.
For assay [4], the system named is SNB-19 CNS.
In assay [5] the test system is U251 CNS.
For assay [6], the system named is PC-3 prostate.
Assay [7] has as its system SK-MEL-5 melanoma.
The subject of assay [8] is UACC-62 melanoma.
The test system of assay [9] is LOX IMVI melanoma.
Assay [10] concerns SK-MEL-28 melanoma.
For assay [11], the system named is SK-MEL-2 melanoma.
Assay [12] deals with UO-31 renal.
For assay [13], the system named is TK-10 renal.
Assay [14] concerns ACHN renal.
Assay [15] relates to CAKI-1 renal.
Assay [16] concerns A498 renal.
In assay [17] the test system is CCRF-CEM leukemia.
The test system of assay [18] is MOLT-4 leukemia.
In assay [19] the test system is SN12C renal.
Assay [20] deals with EKVX NSCLC.

Each structure is given as a SMILES string. About 83,000 compounds went through this panel and 20% of them were active in at least one assay; those are over-represented in the sample as a whole.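 For each line, cells grew in 96-well plates with the test compound present at a single concentration for 48 hours.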 A number with no mark means an inactive call. Activity calls are given as the source filed them. The calls were made as follows: active = growth percent below 10; inactive = the rest.

`NC(=S)n1c(=O)n(-c2cccc(C(F)(F)F)c2)c(=O)c2cc(-c3ccc(F)cc3F)ccc21`: the growth in [1] was 9.27% (active); in assay [2] it was 37.4%; in assay [3], -24.9% (active); in assay [4], 15.6%; in assay [5] it was 9.68% (active); in assay [6], 0.986% (active). The growth in assay [7] is -57.3% (active); in assay [8] it was -3.3% (active); in assay [9], -46.5% (active); in assay [10], 23%; in assay [11], -29.1% (active); in assay [12], 6.1% (active). Besides, the growth in assay [13] is 7.56% (active); in assay [14], -0.456% (active); in [15] it was -13.5% (active); in [16] it was -18.8% (active); in assay [17] it was 18%; in assay [18], 0.58% (active).

For `O=C(CCCCCCN1CC(=O)N2[C@@H](c3ccccc3Br)c3[nH]c4ccccc4c3C[C@H]2C1=O)NO`, the growth is 90.2% in assay [1]; 37.2% in assay [2]; 21.8% in [3]; 55.4% in assay [4]; 44.7% in assay [5]; 56% in assay [6]. Besides, the growth in [7] is 30%; in assay [8], 21.6%; in assay [9], -60.4% (active); in assay [10] it was 31.6%; in [11], 39.3%; in assay [19] it was 66.3%. The growth in assay [12] was 58.4%; in assay [13] it was 28.7%; in [14] it was 70.2%; in assay [15], 42.2%; in assay [16], 74.7%; in assay [17], 17.7%. In [18], the growth was 6.43% (active).

On to `Cn1ncc2ncc(-c3ccc4ncc(C#N)c(N5CCc6cc(F)c(Cl)cc65)c4c3)cc21`, for which the growth is 23.2% in [1]; 41.4% in [2]; -1.84% (active) in assay [3]; 51.6% in assay [4]; 48.6% in [5]; 26% in assay [6]. The growth in assay [7] is 39.5%; in [8] it was 20.8%; in [9], 19.3%; in assay [10], 48.4%; in assay [11], 47.6%; in assay [19], 30.3%. Moreover, the growth in assay [12] is 3.14% (active); in [13] it was 63.2%; in assay [14], 17%; in assay [15], 13.6%; in [16], 2.55% (active); in assay [17] it was 28.4%. Moreover, the growth in assay [18] was 12.6%.

For `COc1ccc2[nH]cc(/C=N/Nc3ccnc4cc(Cl)ccc34)c2c1`, the growth in assay [1] is -88.1% (active); in [2] it was -42.3% (active); in assay [3], -94.1% (active); in assay [4], -100% (active); in assay [5] it was -83.3% (active); in [6], -86.4% (active). Also, the growth is -100% (active) in assay [7]; -98.3% (active) in assay [8]; -92.7% (active) in assay [9]; -100% (active) in assay [10]; -83.6% (active) in assay [11]; -100% (active) in assay [19]. The growth in assay [12] was -100% (active); in [13], -96.5% (active); in [14], -100% (active); in assay [15], -99.9% (active); in assay [17], -42.8% (active); in assay [18] it was -48.4% (active).

As for `O=C(CSc1nnc(-c2cccs2)n1-c1ccccc1)Nc1ccccc1F`, the growth is 52.7% in assay [1]; 75.1% in assay [2]; 84.4% in [3]; 83.2% in [4]; 89.3% in [5]; 93.3% in assay [6]. Further, the growth is 91.2% in [7]; 57.7% in assay [8]; 78.9% in assay [9]; 81.1% in assay [10]; 95.8% in [11]; 99.1% in [19]. In addition, the growth in assay [12] is 77.4%; in [13], 110%; in [14], 92.5%; in [15], 55.6%; in assay [16], 79.9%; in assay [17] it was 76.9%. In [18], the growth is 72%.

Take `CCN(CC)S(=O)(=O)c1ccc(-c2nc(C(Cl)Cl)nc3cc(-c4ccc(F)cc4)nn23)cc1`: the growth in assay [1] is 23.3%; in assay [2], 4.77% (active); in assay [3], 56.5%; in assay [4] it was 40.2%; in assay [5], 17.7%; in [6] it was 18.6%. Further, the growth in assay [7] is 83.3%; in assay [8], 54.2%; in assay [9] it was 32%; in [10], 27.9%; in assay [11], 82.3%; in assay [20], 32%. The growth in assay [12] was 27.6%; in assay [13], 49.9%; in assay [14], 0.483% (active); in assay [15], 12%; in assay [16], 56.2%; in [17] it was 73.9%. The growth in assay [18] was 56.6%.

For the compound `CN(C)CCNc1ccc2ncc(C#Cc3cncc(C(=O)Nc4ccc(CN5CCN(C)CC5)c(C(F)(F)F)c4)c3)n2n1`, the growth in [1] was 34.7%; in [2] it was -13% (active); in [3], -93.4% (active); in assay [4] it was 1.59% (active); in assay [5], 23.8%; in assay [6], 2.27% (active). Moreover, the growth in assay [7] was 74.6%; in [8], 60.2%; in [9], -88.6% (active); in assay [10] it was 75%; in assay [11], 0.656% (active); in assay [19], -9.94% (active). Moreover, the growth in assay [12] is 77.8%; in assay [13], 26.6%; in assay [14] it was 10.7%; in assay [15], 3.13% (active); in assay [16] it was 87.7%; in assay [17] it was 5.95% (active). Besides, the growth in assay [18] is -9.54% (active).

As for `CCC(=C(c1ccc(OCCN(C)C)cc1)c1ccc(OCCN(C)C)cc1)c1ccc(Cl)cc1`, the growth in assay [1] is -74.8% (active); in assay [2] it was -38.9% (active); in assay [3] it was 17.7%; in assay [4], -39.8% (active); in [5], -64.5% (active); in assay [6] it was -12.1% (active). In addition, the growth in [7] was -95.8% (active); in assay [8] it was -73.6% (active); in assay [9], -98.1% (active); in assay [10], -83.3% (active); in assay [11] it was -41.8% (active); in assay [19], -33.2% (active). Moreover, the growth in assay [12] was -71.9% (active); in assay [13], 60.2%; in assay [14] it was -78.5% (active); in assay [15], -53.6% (active); in [16], -23.3% (active); in assay [17], -50.8% (active). Besides, in assay [18], the growth is -50.2% (active).
